The values that follow come from PubChem BioAssay (Tox21).

Assay [1] in a line: qHTS assay to identify small molecule agonists of the hypoxia (HIF-1) signaling pathway - cell viability counter screen (AID 1224844; calls by dose curve; note: nearly all actives have a fitted effect of over 50% in size). The method, boiled down: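 In this counter screen, HRE-bla ME-180 cell viability after 17 hrs of compound exposure at 37C was read by CellTiter-Glo luminescence, multiplexed with the beta-lactamase reporter measurement.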
On the technique in general: In qHTS, concentration-response curves come from the screen itself.

A short description of assay [2]: qHTS assay to identify small molecule agonists of H2AX (AID 1224845; active = well fitted activation curve with a large enough effect in the signal ratio in the repeat runs, not every such curve was filed as active; the % refers to the signal ratio). The method in brief:
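Phospho-H2AX Ser139 measured by HTRF (ex 320 nm; em 665 and 620 nm) after 24 hr antibody incubation. Compounds, 15 concentrations, 0.76% DMSO, were applied to CHO-K1 cells for 3hr at 37C before lysis.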

Assay [3] is described as follows: qHTS assay to identify small molecule agonists of the hypoxia (HIF-1) signaling pathway (AID 1224846; active = well fitted activation curve with a large enough effect in the signal ratio in the repeat runs, not every such curve was filed as active; the % refers to the signal ratio). The method, boiled down:
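ME-180 HRE-bla reporter cells; compounds in DMSO, 17 h at 37C; read-out beta-lactamase via CCF4-AM FRET.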

Assay [4] can be described thus: qHTS assay to identify small molecule agonists of H2AX - cell viability counter screen (AID 1224847; calls by dose curve; note: nearly all actives have a fitted effect of over 30% in size; note: potency is the fitted concentration of half-maximal effect). The method, boiled down:
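Wild-type CHO-K1 cells (10% FBS medium) were plated overnight at 37C, exposed to compounds at 15 concentrations for 3 hr at 37C (0.76% DMSO final), and viability was read as CellTiter-Glo luminescence after 30 min at room temperature.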

The nature of assay [5]: qHTS RealTime-Glo MT Cell Viability Assay in HepG2 cells - 24 hour (AID 1224867). Note: nearly all actives have a fitted effect of over 50% in size. The method, boiled down:
(§1)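 Cell number in HepG2 cultures estimated from NanoLuc luminescence generated by metabolic reduction of a prosubstrate by living cells. The homogeneous, nonlytic format allowed repeated reads at 0, 8, 16, 24, 32 and 40 h of compound exposure.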

Assay [6] can be described thus: qHTS RealTime-Glo MT Cell Viability Assay in HEK293 cells - 32 hour (AID 1224868). Note: top concentration of the series differs between compounds; nearly all actives have a fitted effect of over 50% in size. The method in brief:
(§2)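 Homogeneous bioluminescent viability format in HEK293 cells (600 cells/well). Following 5 h at 37 C/5% CO2, 23 nL compound was pintooled; the signal was measured repeatedly during 40 h incubation.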

A short description of assay [7]: A CellTox Green Cytotoxicity Assay to monitor cytotoxicity in HEK293 cells - 0 hour (AID 1224869). Note: nearly all actives have a fitted effect of over 50% in size. The method in brief:
(§3)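 Real-time, in one plate: 600 HEK293 cells/well with dead-cell DNA dye, pinned compound after 5 h, 37 C incubation over 40 h; viable cells give no appreciable fluorescence.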

Assay [8] can be described thus: qHTS RealTime-Glo MT Cell Viability Assay in HepG2 cells - 40 hour (AID 1224870). Note: nearly all actives have a fitted effect of over 50% in size. The method, boiled down:
(§4)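 Real-time viability: cells seeded at 600 per well together with NanoLuc and cell-permeant prosubstrate, compounds added after 5 h incubation. Luminescence tracked at 0, 8, 16, 24, 32 and 40 h of exposure.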

The nature of assay [9]: A CellTox Green Cytotoxicity Assay to monitor cytotoxicity in HEK293 cells - 40 hour (AID 1224871). Note: nearly all actives have a fitted effect of over 45% in size. The method in brief:
as §3

The nature of assay [10]: qHTS RealTime-Glo MT Cell Viability Assay in HEK293 cells - 16 hour (AID 1224872). The method, boiled down:
as §2

Assay [11] can be described thus: qHTS RealTime-Glo MT Cell Viability Assay in HepG2 cells - 8 hour (AID 1224873). Note: nearly all actives have a fitted effect of over 55% in size. The method, boiled down: as §4
The nature of assay [12]: qHTS RealTime-Glo MT Cell Viability Assay in HEK293 cells - 40 hour (AID 1224874). Note: nearly all actives have a fitted effect of over 50% in size. The conditions noted are these: RealTime-Glo luminescence; max response: stronger effect = lower value. The method, boiled down: (§5)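 Kinetic, non-lysing viability readout. Seed HEK293 (600/well) with reagent, incubate 5 h at 37 C/5% CO2, pin 23 nL compound in DMSO, incubate at 37 C, read luminescence at 0, 8, 16, 24, 32, 40 h.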

Assay [13] is described as follows: A CellTox Green Cytotoxicity Assay to monitor cytotoxicity in HEK293 cells - 24 hour (AID 1224875). Note: nearly all actives have a fitted effect of over 45% in size. The method in brief:
as §3

Assay [14] can be described thus: A CellTox Green Cytotoxicity Assay to monitor cytotoxicity in HepG2 cells - 16 hour (AID 1224876). Note: nearly all actives have a fitted effect of over 45% in size. The method, boiled down:
(§6)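 Cytotoxicity was tracked as dead-cell DNA fluorescence in HepG2 cells treated with test compounds at 37 C; each time-point value comes from one kinetic series spanning 0, 8, 16, 24, 32 and 40 h.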

Assay [15] is described as follows: qHTS RealTime-Glo MT Cell Viability Assay in HepG2 cells - 32 hour (AID 1224877). Note: nearly all actives have a fitted effect of over 55% in size. The method, boiled down: as §1
The nature of assay [16]: A CellTox Green Cytotoxicity Assay to monitor cytotoxicity in HepG2 cells - 24 hour (AID 1224878). Note: nearly all actives have a fitted effect of over 45% in size. The method in brief:
as §6

The nature of assay [17]: A CellTox Green Cytotoxicity Assay to monitor cytotoxicity in HepG2 cells - 40 hour (AID 1224879). Note: nearly all actives have a fitted effect of over 40% in size. The method, boiled down: as §6
Assay [18] can be described thus: qHTS RealTime-Glo MT Cell Viability Assay in HEK293 cells - 0 hour (AID 1224880). The method in brief: as §5
Assay [19] in a line: qHTS assay to identify small molecule antagonists of the estrogen related receptor (ERR) signaling pathway from Tox21 library (AID 1224848). Note: nearly all actives have a fitted effect of over 50% in size. The method, boiled down:
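ERR cell line, 2,000 cells/well. 6 h settle, then compound (DMSO) added; 18 h at 37 C; ONE-Glo luminescence after 30 min RT.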

Assay [20] is described as follows: qHTS assay to identify small molecule agonists of the estrogen related receptor (ERR) signaling pathway from Tox21 library (AID 1224849; calls by dose curve; note: nearly all actives have a fitted effect of over 15% in size). The conditions noted are these: ERR reporter cell line, ONE-Glo luciferase, 18 h; at 92.4 µM (top of the series) unless noted. The method, boiled down: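 Luciferase activity in ERR pathway reporter cells served as the agonist readout; exposure lasted 18 h at 37 C, with ONE-Glo detection after 30 min at room temperature.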

Values without a mark were called inactive. Results filed as inconclusive are left out. The source made the active and inactive calls. Unless noted, calls come from the whole dose curve; as a rule, active = well fitted curve in the direction sought with a large enough effect in the repeat runs; inconclusive = weak or mixed curves; inactive = no such curve, though single readings can be large; an effect the other way counts as inactive or inconclusive.
% is set by controls: 0 for no effect and ±100 for the full control effect.

Turning to `N#CCc1cccc(C(F)(F)F)c1`, the Potency result in [1], in assay [2], in assay [4], in [5], in assay [6] and in assay [7] was “inactive” throughout. The Potency entry in [8], in [9], in assay [10], in [11], in assay [13] and in [14] was “inactive” throughout. Further, the Potency result in assay [15], in assay [16], in assay [17] and in assay [18] was “inactive” each time. Moreover, in assay [3], the call was inactive. Also, the max response in assay [12] was 10.3%.

As for `CC(CN)CCCN` (stereo not drawn), the Potency result in assay [1], in assay [2], in assay [19], in [5], in [6] and in assay [7] was “inactive” in each case. The Potency result in assay [9], in assay [10], in assay [11], in [14], in [15] and in assay [16] was “inactive” throughout. In addition, the Potency entry in assay [17] and in [18] was “inactive” in each case. Besides, the result in [3] was inactive. In addition, in [4], the Potency was 0.357 µM (active). Besides, in assay [20], the activity change, positive = activation is -0.964%. Further, the max response in [12] was 1.48%.

Consider `CCCCCCCCC(CO)CCCCCC` (stereo not drawn), for which the Potency entry in assay [1], in [2], in assay [4], in [19], in assay [5] and in [6] was “inactive” throughout. The Potency result in assay [7], in assay [8], in assay [9], in assay [10], in assay [11] and in [14] was “inactive” each time. Moreover, the Potency result in assay [15], in assay [16], in [17] and in [18] was “inactive” in each case. Besides, the result in assay [3] was inactive. Moreover, the activity change, positive = activation in [20] was 4.04%. In addition, the max response in [12] was 1.58%.

As for `Cn1c(NCCN(CCO)CCCc2ccc([N+](=O)[O-])cc2)cc(=O)n(C)c1=O`, the Potency entry in assay [1], in assay [2], in assay [4], in [5], in [6] and in assay [7] was “inactive” throughout. Moreover, the Potency result in assay [8], in assay [9], in [10], in assay [11], in [15] and in assay [16] was “inactive” throughout. Further, the Potency result in assay [17] and in assay [18] was “inactive” in each case. Also, the outcome in [3] was inactive. Further, the activity change, positive = activation in assay [20] was 4.48% [at 42.5 µM]. Besides, in assay [12], the max response was -12.1%.

Regarding `C[Si](C)O[Si](C)(C)O[Si](C)(C)O[Si](C)C`, the Potency entry in assay [1], in assay [2], in assay [4], in assay [5], in [6] and in assay [7] was “inactive” each time. Further, the Potency result in assay [8], in assay [9], in [10], in assay [11], in assay [13] and in [14] was “inactive” throughout. Moreover, the Potency result in [15], in assay [16], in assay [17] and in assay [18] was “inactive” in each case. The call in assay [3] was inactive. In assay [12], the max response was 7.78%.

With `CCCCCCCCCCCCC(=O)O`, the Potency result in [1], in [2], in [4], in [5], in assay [6] and in assay [7] was “inactive” throughout. The Potency result in [8], in [9], in assay [10], in assay [11], in [13] and in assay [14] was “inactive” in each case. In addition, the Potency result in assay [15], in assay [16], in assay [17] and in assay [18] was “inactive” in each case. In addition, the call in [3] was inactive. The max response in assay [12] is 0.0822%.

On to `Nc1nc(N)c(-c2ccccc2)s1`, for which the Potency result in [1], in [2], in assay [4], in [19], in assay [5] and in assay [6] was “inactive” each time. The Potency entry in assay [7], in [8], in assay [9], in assay [10], in assay [11] and in [13] was “inactive” in each case. The Potency entry in [14], in [15], in assay [16], in assay [17] and in assay [18] was “inactive” each time. Besides, in assay [3], the molecule was classed as inactive. For the same molecule, the activity change, positive = activation in assay [20] was 3.26% [at 42.5 µM]. The max response in assay [12] is 5.71%.
